Experiment [1] deals with MDA-MB-231. Briefly: cell viability relative to vehicle unstimulated control (fraction); higher = more viable cells. To be noted: pre-treatment time: 18 h then 24 h IFNg/TNF.
Experiment [2] concerns MDA-MB-231. Briefly: kynurenine production, fold change vs DMSO IFNg/TNF control; higher = more kynurenine produced (less inhibition). The following applies: pre-treatment time: 18 h then 24 h IFNg/TNF. Summed up: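 Fold change over cytokine-stimulated vehicle wells on the same plate is the measure used for kynurenine production, averaged across duplicate plates in the first screening round. MDA-MB-231 cells, seeded 24 h beforehand at 7 × 10^4/well in 96-well plates, were pre-treated 18 h with each natural product in 0.1% DMSO and stimulated 24 h at 37°C with IFNγ (1 U/ml) and TNF (6.25 ng/ml). Supernatants were read at 492 nm following trichloroacetic acid and p-dimethylaminobenzaldehyde treatment, against 0–100 μM standards.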

± gives the standard deviation of the averaged measurements.
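For cell viability relative to vehicle unstimulated control in this document: viability of the cells left after supernatant collection, read with Deep Blue dye added for 4 h, as absorbance at 570 nm minus 600 nm.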

As to `C=C[C@@](C)(/C=C/c1ccc(O)cc1)CCC=C(C)C` [Bakuchiol] (compound dose: 10 uM), the cell viability in the experiment on MDA-MB-231 [1] stood at 0.95 ± 0.037. Also, the kynurenine production in the experiment with MDA-MB-231 [2] was 0.736 ± 0.018.
The like results for `C[C@@H]1CC[C@H]2C(C)(C)[C@H]3C[C@@]12CC[C@@]3(C)O` [Cedrol] (compound dose: 10 uM) were, in that order, 0.977 ± 0.06 and 1.06 ± 0.019.
For `CC(CC(=O)C[C@@H](C)[C@H]1CC(=O)[C@@]2(C)C3=C(C(=O)[C@@H](O)[C@]12C)[C@@]1(C)CC[C@H](O)C(C)(C)[C@@H]1C[C@@H]3O)C(=O)O` (stereo partly specified) [Ganoderic acid G] (compound dose: 10 uM), in that order: 1.1 ± 0.058 and 0.973 ± 0.16.
In the case of `C=C1C=CC(C(C)C)CC1` (stereo not drawn) [β-Phellandrene] (compound dose: 10 uM), the cell viability in the experiment on MDA-MB-231 [1] turned out to be 0.99 ± 0.038. Besides, the kynurenine production in the experiment on MDA-MB-231 [2] was found to be 0.832 ± 0.18.
The like results for `COC(=O)C1=CO[C@@H](O[C@@H]2O[C@H](CO)[C@@H](O)[C@H](O)[C@H]2O)[C@@H]2[C@@H](C)CC(=O)[C@]12O` [Hastatoside] (compound dose: 10 uM) were, in that order, 0.981 ± 0.017 and 0.797 ± 0.12.
For `C=C1CCC[C@]2(C)C[C@]3(O)OC(=O)C(C)=C3C[C@@H]12` [Atractylenolide III] (compound dose: 10 uM), in that order: 1.015 ± 0.0091 and 0.763 ± 0.15.
The like results for `CC1=CC23C(=O)C(C=C4COC(C)(C)OC4C24OC(C)(C)OC14)C1C(CC3C)C1(C)C` (stereo unspecified) [Ingenol-3,4,5,20-diacetonide] (compound dose: 10 uM) were, in that order, 1.09 ± 0.23 and 0.893 ± 0.14.
On to `CCCCC/C=C/C=C/C(=O)O[C@H]1C(C)=C[C@]23C(=O)[C@@H](C=C(CO)[C@@H](O)[C@]12O)[C@H]1[C@@H](C[C@H]3C)C1(C)C` [3-O-(2'E,4'EDecadienoyl)ingenol] (compound dose: 10 uM), for which, in the experiment with MDA-MB-231 [1], the cell viability was 0.9682 ± 0.0024. For the same compound, in the experiment with MDA-MB-231 [2], the kynurenine production worked out at 0.812 ± 0.086.

These data come from the supplement of paper PMC13094657.
